Bioassay records (PubChem)
An excerpt weighted towards active compounds, which were near 6% of everything screened.
D1 potentiator: human D1 dopamine receptor positive modulation; HEK293 TREx D1 cells, calcium flux, dopamine EC20 potentiation; potentiation, % at 10 µM; 360,000 tested, 0.036% active; AID 504651; in the data active means potentiation above about 30%
D3 antag: antagonists of human D3 dopamine receptor | max response, negative = inhibition, % | 360,000 tested, 2.5% active | P35462 | D3R cells, DiscoveRx beta-arrestin luminescence, antagonist mode; active compounds read low | AID 652054; in the data active means max response below about -50%; inconclusive means no clear call, values can overlap the other calls
Target sequence (P35462 whole entry, looked up): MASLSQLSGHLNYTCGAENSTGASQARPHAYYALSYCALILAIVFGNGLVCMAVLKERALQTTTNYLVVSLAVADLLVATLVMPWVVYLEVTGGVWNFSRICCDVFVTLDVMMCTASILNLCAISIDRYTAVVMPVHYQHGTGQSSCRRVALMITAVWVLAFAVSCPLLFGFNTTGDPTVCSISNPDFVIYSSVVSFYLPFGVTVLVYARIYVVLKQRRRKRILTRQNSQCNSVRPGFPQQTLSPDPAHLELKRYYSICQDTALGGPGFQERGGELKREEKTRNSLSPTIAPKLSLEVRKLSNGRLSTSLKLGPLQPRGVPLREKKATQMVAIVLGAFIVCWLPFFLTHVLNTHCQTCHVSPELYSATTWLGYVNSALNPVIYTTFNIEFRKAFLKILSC
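Cells expressing the human receptor were seeded at 1500 cells/well, incubated overnight at 37 degrees C in 5% CO2, then exposed to library compounds with dopamine controls for 90 minutes at 37 degrees C before luminescent detection.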
D1 antagonist: blocks dopamine activation of the human D1 receptor; P21728; HEK293 TREx D1 cells, calcium flux, dopamine EC80; active compounds read low; activity change, negative = inhibition, % at 10 µM; 360,000 tested, 3.2% active; in the data active means activity change below about -30%
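After overnight tetracycline induction at 30 C, force-coupled D1 HEK293 cells took up a no-wash calcium dye at room temperature. Compounds were added and monitored 180 s, and the response to EC80 dopamine was then recorded.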
DRD3 agonist: D3 dopamine receptor (human) agonism; AID 652048; D3R DiscoveRx beta-arrestin cells, luminescence, 90 min; 410,000 tested, 0.58% active; max activation, %; in the data active means max activation above about 30%
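Agonist mode: compounds and dopamine controls were applied to plated cells for 90 min at 37 degrees C after an overnight attachment at 1500 cells/well. Luminescent read-out followed 30 - 60 minutes at room temperature with DiscoveRx detection reagent.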
D1 ag: activates the human D1 dopamine receptor; 360,000 tested, 1% active; P21728; HEK293 T-REx D1 cells, calcium flux, agonist mode; activation, % at 2 µM; in the data active means activation above about 30%
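Inducible HEK293 T-REx D1 cells, force-coupled to calcium signalling, were plated at 4000 cells/well with tetracycline and held overnight at 30 C. After no-wash calcium dye loading, compound-evoked calcium rise over 180 s flagged agonists.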
Numbers stand for hits; 0 = inactive; ? = inconclusive; - = not tested or not shown; ! = a repeat was not active.

SMILES | D1 potentiator | D3 antag | D1 antagonist | DRD3 agonist | D1 ag
COc1ccccc1-c1nc2c(c(SCC(=O)Nc3ccccc3F)n1)Cc1c(CO)cnc(C)c1O2 | 0 | - | 0 | 0 | 0
CC(=O)Nc1ccc(NC(=O)c2ccc(S(=O)(=O)N(C)c3ccccc3)cc2)cc1 | 0 | 0 | 0 | 0 | 0
Cc1ccc(NC(=O)C2CCN(S(=O)(=O)c3ccc4c(c3)oc(=O)n4C)CC2)cc1 | 0 | 0 | 0 | 0 | 0
Cc1cc(C)cc(NC(=O)c2ccc3oc(=O)c(S(=O)(=O)c4ccc(F)cc4)cc3c2)c1 | 0 | - | 0 | 0 | 0
O=C(N/N=C/c1c[nH]c2ccc(Br)cc12)c1ccccn1 | 0 | 0 | -46.9 | 0 | 0
COc1cc(NC(=O)Cn2c(=O)n(C(C)C)c(=O)c3oc4ccccc4c32)cc(OC)c1 | 0 | - | 0 | 0 | 0
CC1CCc2onc(C(=O)N3CCN(c4ccccc4)CC3)c2C1 (configuration not stated) | 0 | - | 0 | 0 | 0
CCn1c2cc(C)sc2c2cnn(Cc3ccccc3F)c(=O)c21 | 0 | - | 0 | - | 0
O=C(NCCc1ccccc1Cl)c1ccc2c(=O)n(-c3ccccc3)c(=O)[nH]c2c1 | 0 | - | 0 | 0 | 0
CCOC(=O)Cc1csc(NC(=O)Cc2ccc(Br)cc2)n1 | 0 | 0 | -36.8 | 0 | 0
O=C(O)CSc1cc(NS(=O)(=O)c2cccc([N+](=O)[O-])c2)c2ccccc2c1O | 0 | -51 | 0 | 0 | 0
Cc1nc2c(C(=O)NC(C)c3ccccc3)cnn2c(C)c1Cc1ccccc1 (configuration not stated) | 0 | - | 0 | 0 | 0
CSC1=C(C#N)C(c2ccccc2Cl)C2=C(N1)c1ccccc1C2=O (configuration not stated) | 0 | 0 | -42 | 0 | 0
CCOC(=O)c1[nH]cnc1C(=O)NC1CCN(C(=O)OC(C)(C)C)CC1 | 0 | 0 | - | 34 | 0
Cc1ccc(Cl)cc1NC(=O)C1CCN(c2nc3ccccc3n3cccc23)CC1 | 0 | - | 0 | 0 | 0
Cc1cc(/C=N/NC(=O)C(O)(c2ccccc2)c2ccccc2)c(C)n1-c1cccc(C(=O)O)c1 | 0 | 0 | -30.7 | 0 | 0
O=c1cc(-c2ccccc2)[nH]n1-c1nc2ccccc2s1 | 0 | 0 | -36 | 0 | 0
C=CC[C@@H](CC(=O)N[C@@H](CO)Cc1ccccc1)C(=O)NC[C@H](OC(=O)[C@@H](CC=C)Cc1ccc(F)cc1)c1ccccc1 | - | 0 | - | 53.1 | -
CN(CCOc1ccc(F)cc1)Cc1ccccc1 | 0 | -69.5 | 0 | 0 | 0
Cc1ccccc1Cn1c(=O)n(CCCCCC(=O)NCc2ccc3c(c2)OCO3)c(=O)c2sccc21 | 0 | - | 0 | 0 | 0
Clc1ccc(OCc2cc(-c3ccccc3)no2)cc1Cl | 0 | 0 | 0 | 0 | 0
COc1ccccc1C(=O)n1nc(-c2ccco2)nc1N | 0 | 0 | -82 | 0 | 0
Fc1ccc(CN2CCCN(Cc3nc(-c4ccc5c(c4)OCO5)no3)CC2)cc1 | 0 | 0 | 0 | 0 | 0
COc1ccccc1NC(=O)CSc1nc2ccccc2c(=O)n1C | 41 | 0 | -34 | 0 | 0
O=C(NCC(c1ccc(F)cc1)N1CCOCC1)c1cccc(Br)c1 (configuration not stated) | 0 | 0 | 0 | 40.2 | 0
SMILES | D1 potentiator | D3 antag | D1 antagonist | DRD3 agonist | D1 ag
Cc1c(OC(C)C(=O)NCCN2CCOCC2)ccc2c3c(c(=O)oc12)CCCC3 (configuration not stated) | 0 | 0 | 0 | 0 | 0
COc1cc([N+](=O)[O-])ccc1NC(=O)Nc1ccc2c(c1)OCCO2 | 0 | 0 | 0 | 0 | 0
O=C(c1cccc(Cl)c1)N1CCC(c2nc3c(nnn3Cc3ccc(F)cc3F)c(=O)[nH]2)CC1 | 0 | - | 0 | 0 | 0
CC1CCN(S(=O)(=O)c2ccc(S(=O)(=O)N3CCCC3)cc2)CC1 | 0 | 0 | 0 | 34.2 | 0
COc1ccc(C(CCN2CCOCC2)c2c(OC)cc(OC)c3ccc(=O)oc23)cc1 (configuration not stated) | - | 0 | - | 0 | -
Cn1c(-c2cccc(Br)c2)cnc1NCc1cccnc1 | 0 | -60 | 0 | 0 | 0
Cc1ccc(CN(Cc2ccco2)C(=O)c2oc3ccc(C)cc3c2C)cc1 | 0 | - | 0 | 0 | 37
CCOc1ccc(NC(=O)CN(C)C(=O)c2ccc(C3SCCS3)cc2)cc1OCC | 0 | 0 | -45 | 0 | 0
Cc1ccc(CNC(=O)c2cc3c(=O)n(Cc4ccco4)ccc3nc2C)cc1 | 0 | - | 0 | 0 | 0
COc1ccc(Cn2c(CNC(=O)Cc3ccc(OC)c(OC)c3)nc3cccnc32)cc1 | 0 | - | 0 | 0 | 0
CCCn1c(=O)[nH]c2ccccc21 | 0 | 0 | 0 | 0 | 0
CCCCc1nn2c(=O)cc(COC(=O)c3ccco3)nc2s1 | 0 | - | 0 | 0 | 0
CS(=O)(=O)c1nc(-c2ccccc2)cc(C(F)(F)F)n1 | 0 | -120 | 0 | 0 | 0
O=C(NCCC1=CCCCC1)C(=O)NCC(c1ccco1)N1CCN(c2ccc(F)cc2)CC1 (configuration not stated) | 0 | -66.5 | 0 | 0 | 0
CC1CCN(S(=O)(=O)c2ccc(C(=O)N3CCOCC3)cc2)CC1 | 0 | 0 | -35.3 | 0 | 0
CC(=NCCc1ccccc1)C1=C(O)CSC1=O | 0 | 0 | -46 | 0 | 0
CC(C)(C)c1ccc(C(=O)OCCN2CCCCC2)cc1 | 0 | 0 | 0 | 0 | 0
COc1ccc(C2C(C(=O)Nc3ccccc3)=C(C)Nc3nc(-c4ccccc4Cl)nn32)cc1OC (configuration not stated) | 0 | - | 0 | 0 | 0
O=C(CSc1nc2c([nH]c3ccccc32)c(=O)n1-c1ccc(F)cc1)NC1CCCCC1 | 0 | - | 0 | 0 | 0
O=C(Cn1c(SCC(=O)Nc2ccc(F)cc2)nc2ccccc21)NCc1ccc(Cl)cc1 | 0 | - | 0 | 0 | 0
COc1ccc(C(=O)C=CNNC(=O)c2ccc(Cl)cc2)cc1 | 0 | -54.1 | 0 | 0 | 0
CCCCc1ccc(NC(=S)Nc2ccc(Nc3ccc(OC)cc3)cc2)cc1 | 0 | -80.5 | 0 | 0 | 0
CCOC(=O)n1n[n+]([O-])c2ccccc21 | 0 | 0 | 0 | 0 | 0
CC(C(=O)Nc1ccc(S(=O)(=O)N2CCCC2)cc1)N(C)CC(=O)Nc1cccc(F)c1 (configuration not stated) | - | 0 | - | 0 | -
NC(=O)C1CCN(C(=O)COc2ccc3ccccc3c2Br)CC1 | 0 | 0 | -64.3 | 0 | 0
Cc1ccc(-n2c(=O)[nH]c3cc(C(=O)NC4CCN(Cc5ccccc5)CC4)ccc3c2=O)cc1 | 0 | -93 | 0 | 0 | 0
Cc1ccccc1N1CCN(C2CCCN(C(=O)c3cc(CC(C)C)nn3C)C2)CC1 (configuration not stated) | 0 | 0 | -32 | 0 | 0
Cc1oc2ccc(O)c(CN3CCN(Cc4ccccc4)CC3)c2c1C(=O)Nc1ccccc1 | 0 | - | 0 | 0 | 0
Cn1c(=O)[nH]c(=O)c2c1ncn2CCCc1ccccc1 | 0 | 0 | 0 | 0 | 0
